# Legend:
# Experiment in all cases: DAPPL (digital affinity profiling via proximity ligation, sequencing); 10 mM Tris-HCl pH 7.5, 50 mM NaCl, 1 mM DTT, 4% glycerol, room temperature, 30 min; GST-TFs on glutathione beads, 16-mer random dsDNA library, 0.1% formaldehyde crosslink after washing; high values mean tight binding
# FLI1 = biological target: T1, FLI1 (Homo sapiens, UniProt Q01543 1-452); settings: protein: recombinant; tags: N-terminal GST; dsDNA, one strand shown
# T1 sequence: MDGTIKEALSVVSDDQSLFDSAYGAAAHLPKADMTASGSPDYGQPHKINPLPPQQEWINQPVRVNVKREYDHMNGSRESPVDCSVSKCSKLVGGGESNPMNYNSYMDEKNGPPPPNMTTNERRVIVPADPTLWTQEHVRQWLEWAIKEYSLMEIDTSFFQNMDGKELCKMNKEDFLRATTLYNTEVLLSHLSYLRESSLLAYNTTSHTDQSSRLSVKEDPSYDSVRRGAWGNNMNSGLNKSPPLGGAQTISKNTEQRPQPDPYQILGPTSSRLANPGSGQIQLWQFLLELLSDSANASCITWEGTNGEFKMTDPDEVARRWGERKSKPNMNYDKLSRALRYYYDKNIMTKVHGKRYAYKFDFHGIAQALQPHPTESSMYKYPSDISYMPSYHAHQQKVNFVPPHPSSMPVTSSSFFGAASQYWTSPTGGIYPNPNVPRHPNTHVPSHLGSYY
# Outline: (§1)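 Human transcription factors fused to GST were expressed in yeast, captured on glutathione beads, given DNA barcodes and pooled with a GST-only negative control. Pools were incubated with 200 nmole of a 16-mer random double-stranded DNA library in Tris/NaCl/DTT/glycerol buffer at room temperature for 30 min. They were then washed, crosslinked with 0.1% formaldehyde, proximity-ligated (BsaI/T4 ligase, 1 h, 37 °C), PCR-amplified and sequenced on an Illumina NextSeq500. Binding signal is each 6-mer's read frequency for a factor divided by its frequency for the GST control.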
# ELK1 = biological target: T2, ELK1 (Homo sapiens, UniProt P19419 1-428); settings: protein: recombinant; tags: N-terminal GST; dsDNA, one strand shown
# T2 sequence: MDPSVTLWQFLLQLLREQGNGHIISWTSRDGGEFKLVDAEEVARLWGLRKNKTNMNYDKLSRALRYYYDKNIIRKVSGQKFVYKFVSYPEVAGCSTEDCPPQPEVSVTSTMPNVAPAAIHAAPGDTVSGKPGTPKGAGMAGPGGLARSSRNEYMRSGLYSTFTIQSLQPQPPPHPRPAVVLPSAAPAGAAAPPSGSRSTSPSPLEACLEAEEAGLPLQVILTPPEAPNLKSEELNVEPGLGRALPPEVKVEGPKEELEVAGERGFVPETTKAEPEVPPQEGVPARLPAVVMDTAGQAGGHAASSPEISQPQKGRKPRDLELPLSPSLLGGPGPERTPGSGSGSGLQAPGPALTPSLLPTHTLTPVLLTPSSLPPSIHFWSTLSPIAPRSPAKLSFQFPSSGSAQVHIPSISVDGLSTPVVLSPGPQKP
# Outline: as §1
# GABPA = biological target: T3, GABPA (Homo sapiens, UniProt Q06546 1-454); settings: protein: recombinant; tags: N-terminal GST; dsDNA, one strand shown
# T3 sequence: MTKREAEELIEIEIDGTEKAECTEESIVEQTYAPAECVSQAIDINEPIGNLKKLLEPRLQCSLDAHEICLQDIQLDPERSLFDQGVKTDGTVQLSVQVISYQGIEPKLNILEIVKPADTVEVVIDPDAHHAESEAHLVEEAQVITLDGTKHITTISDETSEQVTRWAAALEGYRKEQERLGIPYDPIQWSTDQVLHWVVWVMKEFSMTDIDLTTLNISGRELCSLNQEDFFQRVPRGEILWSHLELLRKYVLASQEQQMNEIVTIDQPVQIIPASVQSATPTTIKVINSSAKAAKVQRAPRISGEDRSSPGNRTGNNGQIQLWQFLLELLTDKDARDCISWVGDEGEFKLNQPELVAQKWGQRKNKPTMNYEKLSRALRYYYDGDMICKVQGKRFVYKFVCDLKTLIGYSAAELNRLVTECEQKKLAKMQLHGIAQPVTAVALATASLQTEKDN
# Outline: as §1
# ERG = biological target: T4, ERG (Homo sapiens, UniProt P11308 1-479); settings: protein: recombinant; tags: N-terminal GST; dsDNA, one strand shown
# T4 sequence: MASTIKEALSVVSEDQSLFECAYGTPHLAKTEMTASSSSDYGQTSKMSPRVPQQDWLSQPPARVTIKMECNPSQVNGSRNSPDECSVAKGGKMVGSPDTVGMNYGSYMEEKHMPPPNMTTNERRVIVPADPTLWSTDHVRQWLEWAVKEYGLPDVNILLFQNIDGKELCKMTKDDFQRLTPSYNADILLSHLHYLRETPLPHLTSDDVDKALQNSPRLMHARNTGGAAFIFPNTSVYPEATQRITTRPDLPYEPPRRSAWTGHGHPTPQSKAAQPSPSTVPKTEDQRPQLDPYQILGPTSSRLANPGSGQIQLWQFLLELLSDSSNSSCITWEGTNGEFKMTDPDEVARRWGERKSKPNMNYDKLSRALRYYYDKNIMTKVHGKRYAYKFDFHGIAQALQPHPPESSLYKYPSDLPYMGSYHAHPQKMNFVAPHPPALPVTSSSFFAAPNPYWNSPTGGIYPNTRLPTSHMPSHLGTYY
# Outline: as §1
# ELF1 = ELF1 (Homo sapiens, UniProt P32519 1-619); settings: protein: recombinant; tags: N-terminal GST; dsDNA, one strand shown
# Outline: as §1
# EHF = biological target: T5, EHF (Homo sapiens, UniProt Q9NZC4 1-300); settings: protein: recombinant; tags: N-terminal GST; dsDNA, one strand shown
# T5 sequence: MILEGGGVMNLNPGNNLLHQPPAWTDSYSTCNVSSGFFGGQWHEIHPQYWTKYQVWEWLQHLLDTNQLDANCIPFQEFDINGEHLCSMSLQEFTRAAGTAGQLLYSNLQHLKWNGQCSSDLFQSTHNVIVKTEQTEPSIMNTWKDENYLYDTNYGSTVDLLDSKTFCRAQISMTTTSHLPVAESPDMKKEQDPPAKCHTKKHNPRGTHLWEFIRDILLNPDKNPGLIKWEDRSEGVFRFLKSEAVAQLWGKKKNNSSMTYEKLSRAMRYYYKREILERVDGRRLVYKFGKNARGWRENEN
# Outline: as §1
# SPI1 = SPI1 (Homo sapiens, UniProt P17947 1-270); settings: protein: recombinant; tags: N-terminal GST; dsDNA, one strand shown
# Outline: as §1
# SPIB = SPIB (Homo sapiens, UniProt Q01892 1-262); settings: protein: recombinant; tags: N-terminal GST; dsDNA, one strand shown
# Outline: as §1
# ELK3 = biological target: T6, ELK3 (Homo sapiens, UniProt P41970 1-407); settings: protein: recombinant; tags: N-terminal GST; dsDNA, one strand shown
# T6 sequence: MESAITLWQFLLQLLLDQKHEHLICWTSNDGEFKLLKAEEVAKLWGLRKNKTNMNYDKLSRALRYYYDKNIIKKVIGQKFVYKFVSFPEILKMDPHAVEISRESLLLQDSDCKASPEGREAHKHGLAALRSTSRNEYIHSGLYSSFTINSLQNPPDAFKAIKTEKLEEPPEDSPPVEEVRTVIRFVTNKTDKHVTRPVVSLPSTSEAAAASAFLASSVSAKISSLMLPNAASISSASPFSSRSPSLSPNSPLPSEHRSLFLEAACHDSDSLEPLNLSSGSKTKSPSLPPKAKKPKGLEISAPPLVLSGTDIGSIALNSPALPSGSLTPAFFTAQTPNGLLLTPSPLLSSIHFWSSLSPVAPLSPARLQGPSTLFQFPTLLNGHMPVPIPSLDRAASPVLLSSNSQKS
# Outline: as §1
# FEV = biological target: T7, FEV (Homo sapiens, UniProt Q99581 1-238); settings: protein: recombinant; tags: N-terminal GST; dsDNA, one strand shown
# T7 sequence: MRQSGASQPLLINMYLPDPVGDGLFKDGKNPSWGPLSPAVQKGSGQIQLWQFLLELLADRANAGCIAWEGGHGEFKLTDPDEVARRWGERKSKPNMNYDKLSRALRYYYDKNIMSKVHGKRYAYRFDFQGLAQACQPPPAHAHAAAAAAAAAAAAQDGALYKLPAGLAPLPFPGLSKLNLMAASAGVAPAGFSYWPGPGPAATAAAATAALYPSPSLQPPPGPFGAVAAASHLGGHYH
# Outline: as §1
# ETV5 = ETV5 (Homo sapiens, UniProt P41161 1-510); settings: protein: recombinant; tags: N-terminal GST; dsDNA, one strand shown
# Outline: as §1
# HSF1 = HSF1 (Homo sapiens, UniProt Q00613 1-529); settings: protein: recombinant; tags: N-terminal GST; chain copies: 3; dsDNA, one strand shown
# Outline: as §1
# SPIC = biological target: T8, SPIC (Homo sapiens, UniProt Q8N5J4 1-248); settings: protein: recombinant; tags: N-terminal GST; dsDNA, one strand shown
# T8 sequence: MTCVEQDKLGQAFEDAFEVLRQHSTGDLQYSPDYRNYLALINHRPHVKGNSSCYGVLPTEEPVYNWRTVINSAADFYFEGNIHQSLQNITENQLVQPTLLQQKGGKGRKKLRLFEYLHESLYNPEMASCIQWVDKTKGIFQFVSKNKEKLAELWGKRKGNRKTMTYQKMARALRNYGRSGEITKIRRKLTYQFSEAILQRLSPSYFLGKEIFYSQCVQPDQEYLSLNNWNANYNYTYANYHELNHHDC
# Outline: as §1
# ELF4 = ELF4 (Homo sapiens, UniProt Q99607 1-663); settings: protein: recombinant; tags: N-terminal GST; dsDNA, one strand shown
# Outline: as §1
# ELK4 = biological target: T9, ELK4 (Homo sapiens, UniProt P28324-2 1-405); settings: protein: recombinant; tags: N-terminal GST; dsDNA, one strand shown
# T9 sequence: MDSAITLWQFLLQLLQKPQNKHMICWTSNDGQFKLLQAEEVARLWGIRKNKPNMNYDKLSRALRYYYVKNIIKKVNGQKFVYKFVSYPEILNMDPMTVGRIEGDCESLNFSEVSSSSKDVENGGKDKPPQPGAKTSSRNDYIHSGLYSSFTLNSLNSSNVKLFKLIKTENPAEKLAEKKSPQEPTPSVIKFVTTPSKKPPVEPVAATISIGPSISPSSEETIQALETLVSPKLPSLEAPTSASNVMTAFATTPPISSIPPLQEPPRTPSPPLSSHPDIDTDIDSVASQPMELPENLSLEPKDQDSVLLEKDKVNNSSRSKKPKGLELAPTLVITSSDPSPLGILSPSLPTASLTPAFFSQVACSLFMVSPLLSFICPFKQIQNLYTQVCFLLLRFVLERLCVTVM
# Outline: as §1
# ETV2 = biological target: T10, ETV2 (Homo sapiens, UniProt O00321 1-342); settings: protein: recombinant; tags: N-terminal GST; dsDNA, one strand shown
# T10 sequence: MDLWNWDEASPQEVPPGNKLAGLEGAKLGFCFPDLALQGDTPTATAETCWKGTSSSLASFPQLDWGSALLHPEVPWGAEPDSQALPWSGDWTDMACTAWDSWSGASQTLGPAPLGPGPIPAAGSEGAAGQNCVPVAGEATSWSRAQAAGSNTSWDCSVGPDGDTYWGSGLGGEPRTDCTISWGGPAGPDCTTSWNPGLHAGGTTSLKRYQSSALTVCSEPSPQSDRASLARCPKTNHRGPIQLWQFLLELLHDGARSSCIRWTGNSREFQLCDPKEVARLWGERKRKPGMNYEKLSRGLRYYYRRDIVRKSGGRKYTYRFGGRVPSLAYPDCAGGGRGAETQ
# Outline: as §1
# ELF3 = biological target: T11, ELF3 (Homo sapiens, UniProt P78545 1-371); settings: protein: recombinant; tags: N-terminal GST; dsDNA, one strand shown
# T11 sequence: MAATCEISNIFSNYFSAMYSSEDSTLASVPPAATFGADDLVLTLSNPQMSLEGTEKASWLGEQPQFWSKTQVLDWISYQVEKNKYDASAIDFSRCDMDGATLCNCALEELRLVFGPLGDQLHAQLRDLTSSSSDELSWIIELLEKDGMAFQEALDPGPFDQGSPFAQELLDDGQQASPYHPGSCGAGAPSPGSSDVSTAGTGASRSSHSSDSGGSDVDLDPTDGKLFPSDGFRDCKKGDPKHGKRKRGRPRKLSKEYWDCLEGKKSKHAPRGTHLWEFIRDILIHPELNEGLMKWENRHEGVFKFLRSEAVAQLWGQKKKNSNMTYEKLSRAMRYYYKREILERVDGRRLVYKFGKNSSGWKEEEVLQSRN
# Outline: as §1
# CRX = CRX (Homo sapiens, UniProt O43186 1-299); settings: protein: recombinant; tags: N-terminal GST; dsDNA, one strand shown
# Outline: as §1
# ETV1 = ETV1 (Homo sapiens, UniProt P50549 1-477); settings: protein: recombinant; tags: N-terminal GST; dsDNA, one strand shown
# Outline: as §1
# Chain of ELF1 (P32519 whole entry): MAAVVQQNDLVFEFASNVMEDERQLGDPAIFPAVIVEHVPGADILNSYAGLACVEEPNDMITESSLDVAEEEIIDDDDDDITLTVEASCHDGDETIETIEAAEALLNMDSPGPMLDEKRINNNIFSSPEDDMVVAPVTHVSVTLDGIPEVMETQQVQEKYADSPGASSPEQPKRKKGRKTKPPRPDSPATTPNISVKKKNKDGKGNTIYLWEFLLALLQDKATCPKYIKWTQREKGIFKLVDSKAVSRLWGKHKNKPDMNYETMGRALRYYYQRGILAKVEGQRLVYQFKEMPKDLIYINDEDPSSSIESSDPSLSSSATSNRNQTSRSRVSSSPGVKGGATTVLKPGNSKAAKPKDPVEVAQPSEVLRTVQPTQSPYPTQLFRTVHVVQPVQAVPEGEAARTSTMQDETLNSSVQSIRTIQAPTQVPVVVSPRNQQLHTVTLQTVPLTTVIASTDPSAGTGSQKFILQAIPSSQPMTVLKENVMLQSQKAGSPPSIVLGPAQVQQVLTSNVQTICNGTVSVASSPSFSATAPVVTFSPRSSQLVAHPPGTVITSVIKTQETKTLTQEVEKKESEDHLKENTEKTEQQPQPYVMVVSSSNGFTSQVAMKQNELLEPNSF
# Chain of SPIB (Q01892 whole entry): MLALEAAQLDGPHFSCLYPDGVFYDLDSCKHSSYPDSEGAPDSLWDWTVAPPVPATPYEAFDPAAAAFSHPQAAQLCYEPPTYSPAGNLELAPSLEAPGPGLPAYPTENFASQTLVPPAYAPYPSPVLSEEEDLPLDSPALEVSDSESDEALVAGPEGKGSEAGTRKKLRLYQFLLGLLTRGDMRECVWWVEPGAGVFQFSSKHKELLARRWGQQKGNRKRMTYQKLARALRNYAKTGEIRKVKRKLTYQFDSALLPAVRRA
# Chain of ELF4 (Q99607 whole entry): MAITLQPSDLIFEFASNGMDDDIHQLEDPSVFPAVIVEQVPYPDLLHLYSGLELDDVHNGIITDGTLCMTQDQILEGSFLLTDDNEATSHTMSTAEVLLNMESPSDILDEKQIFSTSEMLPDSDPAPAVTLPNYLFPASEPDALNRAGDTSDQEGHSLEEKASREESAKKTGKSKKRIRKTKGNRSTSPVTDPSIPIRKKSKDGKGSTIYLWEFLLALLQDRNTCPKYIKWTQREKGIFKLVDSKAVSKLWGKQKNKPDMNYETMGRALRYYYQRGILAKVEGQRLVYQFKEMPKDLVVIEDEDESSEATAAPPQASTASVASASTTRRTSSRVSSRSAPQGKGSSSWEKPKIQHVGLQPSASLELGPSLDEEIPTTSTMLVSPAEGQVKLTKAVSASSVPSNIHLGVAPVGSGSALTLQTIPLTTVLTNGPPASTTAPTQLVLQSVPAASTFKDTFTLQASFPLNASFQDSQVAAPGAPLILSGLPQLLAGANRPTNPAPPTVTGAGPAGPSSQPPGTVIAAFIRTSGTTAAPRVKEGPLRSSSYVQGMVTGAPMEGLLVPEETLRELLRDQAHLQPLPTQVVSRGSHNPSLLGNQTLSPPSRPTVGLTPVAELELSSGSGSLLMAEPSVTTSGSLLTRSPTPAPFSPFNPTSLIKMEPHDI
# Chain of ETV5 (P41161 whole entry): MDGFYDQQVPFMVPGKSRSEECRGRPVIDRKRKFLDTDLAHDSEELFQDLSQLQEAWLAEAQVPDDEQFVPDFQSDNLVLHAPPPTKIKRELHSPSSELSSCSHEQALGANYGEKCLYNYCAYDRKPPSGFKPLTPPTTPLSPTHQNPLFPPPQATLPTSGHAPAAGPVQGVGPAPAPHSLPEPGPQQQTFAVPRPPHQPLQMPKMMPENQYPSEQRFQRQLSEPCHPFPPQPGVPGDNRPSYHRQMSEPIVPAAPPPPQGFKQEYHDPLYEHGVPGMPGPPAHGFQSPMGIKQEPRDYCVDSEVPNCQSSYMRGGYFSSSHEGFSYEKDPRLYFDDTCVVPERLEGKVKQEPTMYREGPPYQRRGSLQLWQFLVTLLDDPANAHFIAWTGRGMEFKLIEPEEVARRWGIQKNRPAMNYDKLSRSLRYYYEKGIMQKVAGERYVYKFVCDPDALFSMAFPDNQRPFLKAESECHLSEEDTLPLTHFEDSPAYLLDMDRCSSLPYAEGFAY
# Chain of ETV1 (P50549 whole entry): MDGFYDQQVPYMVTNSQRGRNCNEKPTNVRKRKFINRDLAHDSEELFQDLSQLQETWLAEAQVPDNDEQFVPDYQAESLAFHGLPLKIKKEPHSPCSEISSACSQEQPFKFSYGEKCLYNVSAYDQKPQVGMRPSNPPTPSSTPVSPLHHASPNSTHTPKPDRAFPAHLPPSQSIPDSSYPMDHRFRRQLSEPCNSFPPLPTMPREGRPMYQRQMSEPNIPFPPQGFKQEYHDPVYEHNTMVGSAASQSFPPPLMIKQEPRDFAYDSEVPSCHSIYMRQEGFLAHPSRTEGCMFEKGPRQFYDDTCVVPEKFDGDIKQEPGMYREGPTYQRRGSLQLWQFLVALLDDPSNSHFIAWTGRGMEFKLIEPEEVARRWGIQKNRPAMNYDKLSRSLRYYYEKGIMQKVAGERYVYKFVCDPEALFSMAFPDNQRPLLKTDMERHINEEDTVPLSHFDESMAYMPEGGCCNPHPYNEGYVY
# Chain of CRX (O43186 whole entry): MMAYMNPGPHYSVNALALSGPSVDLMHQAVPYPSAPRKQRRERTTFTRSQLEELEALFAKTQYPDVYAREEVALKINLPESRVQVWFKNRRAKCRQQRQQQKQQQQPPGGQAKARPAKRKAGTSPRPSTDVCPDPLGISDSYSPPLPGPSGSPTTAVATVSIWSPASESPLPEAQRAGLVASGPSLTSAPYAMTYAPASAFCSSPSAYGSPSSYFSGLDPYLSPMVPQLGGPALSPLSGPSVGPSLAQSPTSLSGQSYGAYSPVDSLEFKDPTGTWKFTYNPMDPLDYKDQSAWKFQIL
# Chain of HSF1 (Q00613 whole entry): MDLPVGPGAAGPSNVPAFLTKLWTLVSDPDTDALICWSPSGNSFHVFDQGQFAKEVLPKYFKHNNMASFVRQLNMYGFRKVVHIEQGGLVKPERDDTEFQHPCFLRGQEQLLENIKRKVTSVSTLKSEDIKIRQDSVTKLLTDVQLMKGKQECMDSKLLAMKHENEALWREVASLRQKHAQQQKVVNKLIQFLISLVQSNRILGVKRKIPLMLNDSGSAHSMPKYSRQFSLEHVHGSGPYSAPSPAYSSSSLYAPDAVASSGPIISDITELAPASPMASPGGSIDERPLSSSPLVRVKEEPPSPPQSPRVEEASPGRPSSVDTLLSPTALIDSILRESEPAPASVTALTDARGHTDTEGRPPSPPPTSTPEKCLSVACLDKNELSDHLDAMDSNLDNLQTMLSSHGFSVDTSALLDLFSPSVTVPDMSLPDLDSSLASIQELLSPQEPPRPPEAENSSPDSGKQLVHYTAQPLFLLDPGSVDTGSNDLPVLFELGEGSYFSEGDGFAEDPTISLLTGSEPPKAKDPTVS
sequence,measurement,setting,value
ATCGCC,binding signal,FLI1,"1.28 fold enrichment (6-mer frequency, TF over GST control)"
same,binding signal,ELK1,"1.36 fold enrichment (6-mer frequency, TF over GST control)"
same,binding signal,GABPA,"1.27 fold enrichment (6-mer frequency, TF over GST control)"
same,binding signal,ERG,"1.29 fold enrichment (6-mer frequency, TF over GST control)"
same,binding signal,ELF1,"1.23 fold enrichment (6-mer frequency, TF over GST control)"
same,binding signal,EHF,"1.37 fold enrichment (6-mer frequency, TF over GST control)"
same,binding signal,SPI1,"1.22 fold enrichment (6-mer frequency, TF over GST control)"
same,binding signal,SPIB,"1.29 fold enrichment (6-mer frequency, TF over GST control)"
same,binding signal,ELK3,"1.27 fold enrichment (6-mer frequency, TF over GST control)"
same,binding signal,FEV,"1.24 fold enrichment (6-mer frequency, TF over GST control)"
same,binding signal,ETV5,"1.23 fold enrichment (6-mer frequency, TF over GST control)"
same,binding signal,HSF1,"1.28 fold enrichment (6-mer frequency, TF over GST control)"
same,binding signal,SPIC,"1.31 fold enrichment (6-mer frequency, TF over GST control)"
same,binding signal,ELF4,"1.24 fold enrichment (6-mer frequency, TF over GST control)"
same,binding signal,ELK4,"1.28 fold enrichment (6-mer frequency, TF over GST control)"
same,binding signal,ETV2,"1.2 fold enrichment (6-mer frequency, TF over GST control)"
same,binding signal,ELF3,"1.12 fold enrichment (6-mer frequency, TF over GST control)"
same,binding signal,CRX,"1.4 fold enrichment (6-mer frequency, TF over GST control)"
same,binding signal,ETV1,"1.32 fold enrichment (6-mer frequency, TF over GST control)"

# Source: paper PMC7862700, “An all-to-all approach to the identification of sequence-specific readers for epigenetic DNA modifications on cytosine”
